ChEMBL document CHEMBL3433997, “St. Jude Leishmania screening dataset” (2016)
“And” between values parts separate entries of the source, which are not always exact repeats. Equal entries are not always repeated.

What follows are compounds tested against Hexose transporter 1 (Plasmodium falciparum) (UniProt O97467) (assay: ST_JUDE_LEISH: Cytotoxicity at 2uM final concentration against transgenic Leishmania Mexicana promastigotes LmPfHT that are glucose transport deficient and complemented with the Plasmodium falciparum hexose transporter. Activity is measured by DNA content using SYBR green in vitro).
Assay type: functional

Row | SMILES | inhibition
1 | COc1ccc2nccc([C@@H](O)CN3CCC(NC(=O)C(c4cc5ccccc5o4)N4CCN(c5ccccc5)CC4)CC3)c2c1 (stereo not given in full) | 2.83%
2 | CC(Cc1ccc(CNC(=O)c2ccc(CC(C)NCCc3cccc(Cl)c3)cc2)cc1)NCCc1cccc(Cl)c1 (stereo not given) | 8.32%
3 | COc1ccc2nccc([C@@H](O)CN3CCC(NCc4nc5c(cc4Cl)SCC(=O)N5)C(F)C3)c2c1 (stereo not given in full) | 2.07% and 9.64%
4 | Cc1ccc(C)c(Sc2ccc(NC(=O)CN3CCN(C(=O)c4ccco4)CC3)cc2)c1 | 0.52%
5 | CC(=O)Nc1ccc(C(=O)Nc2cccc(-c3cccc(-c4nc5cc(C(F)(F)F)ccc5[nH]4)c3)c2)cn1 | -2.32%
6 | Cc1cc2nc(-c3ccc(C(=O)NCCCc4ccccc4)cc3)[nH]c2cc1C | 9.39%
7 | COC(=O)c1cccc(CNCc2ccc(-c3ccc(-c4nc5cc(F)ccc5[nH]4)cc3)cc2)c1 | 6.26%
8 | Cc1cc(N2CCCN(C)CC2)nc(Nc2ccc(Cl)cc2)n1 | 1.73%
9 | CCCCCN1C(=O)C(c2ccccc2)(c2ccccc2)N=C1N | 2.96%
10 | CN1CCC(N2CCN(Cc3cccc(-c4cccc(-c5nc6ccccc6[nH]5)c4)c3)CC2)CC1 | 0.09%
11 | CNc1ccc(CNCc2cccc(-c3ccc(-c4nc5ccccc5[nH]4)s3)c2)cc1 | 1.02%
12 | Cc1ccc(/C=C/C(=O)NCCCCCN2CCC(c3c[nH]c4ccccc34)CC2)cc1 | 5.57%
13 | N#Cc1ccc2c(c1)CCN(CCC1CCC(NC(=O)Nc3cnc4ccccc4c3)CC1)C2 (stereo not given) | 3.15%
14 | c1ccc2c3c(ccc2c1)Sc1c(ccc2ccccc12)N3 | 5.61%
15 | CCS[C@@H]1O[C@H](COC(=O)c2ccccc2)[C@H](OC(=O)c2ccccc2)[C@H](OC(=O)c2ccccc2)[C@H]1OC(=O)c1ccccc1 | 4.06%
16 | CCCc1cc(C(=O)N[C@@H](Cc2ccccc2)[C@H](O)CNC(C)C)c(F)c(N2CCCC2=O)c1 | -0.79%
17 | CNCCNCc1ccc(-c2cccc(-c3nc4cc(C(F)(F)F)ccc4[nH]3)c2)cc1 | 0.66%
18 | Nc1nc(N)c2c(ccn2Cc2cc3c(cc2Cl)OCO3)n1 | 2.86%
19 | O=C(Nc1ccc(C(F)(F)F)cc1)c1ccc(S(=O)(=O)NC2CCN(CC3CCCCC3)C2)cc1 (stereo not given) | 1.05%
20 | O=C(NCc1cccc(CN2CCOCC2)c1)c1cc(Br)cc(N2CCN(c3ccncc3)CC2)c1 | 0.81%

Row | SMILES | inhibition
21 | COc1ccc(-c2cncc3ccc(C(=O)NCCCn4ccnc4)nc23)cc1 | 8.66%
22 | CC(C)[C@@H](NC(=O)NC1CCC(CCN2C3CCC2CC(OC(=O)C(CO)c2ccccc2)C3)CC1)C(O)(c1ccccc1)c1ccccc1 (stereo not given in full) | 8.36%
23 | Cc1ccc(O)c(C(=O)c2cc(C(=O)Nc3ccccc3C)c(=O)n(-c3ccccc3C)c2)c1 | 3.71%
24 | Cc1nnsc1C(=O)Nc1cccc(-c2cccc(-c3nc4cc(F)ccc4[nH]3)c2)c1 | 0.05%
25 | CC(C)CN1C(=O)c2ccc(C(=O)Nc3nccs3)cc2C1=O | 1.52%
26 | COc1ccc2ncc(F)c(C(O)CN3CCC(NCc4ccc5c(n4)NC(=O)CO5)CC3)c2c1 (stereo not given) | 2.57% and 4.56%
27 | O=[N+]([O-])c1ccc(C=NNc2nc3ccccc3[nH]2)cc1 | 0.53%
28 | O=C(/C=C/c1ccc(Cl)c(Cl)c1)NCCCCCCN1CCN(C(=O)Nc2ccc(Cl)c(Cl)c2)CC1 | 2.46%
29 | Cn1cncc1C(=O)Nc1cccc(-c2ccc(-c3nc4ccccc4[nH]3)s2)c1 | 2.88%
30 | CN1CCCC(CN2CCN(Cc3cccc(-c4ccc(-c5nc6cc(C(F)(F)F)ccc6[nH]5)cc4)c3)CC2)C1 (stereo not given) | 0.64%
31 | CN(C)C1CCN(CC#Cc2cc3ncnc(Nc4ccc(OCc5cccc(F)c5)c(Cl)c4)c3s2)CC1 | 0.49%
32 | COc1ccc(Br)cc1/C=C/C(=O)Nc1cccc(C2CCN(C)CC2)c1 | 0.87%
33 | Cc1ccc2c(c1)NCC21CCN(C[C@@H](O)C2CCN(c3cc(C#N)ccn3)CC2)CC1C (stereo not given in full) | 0%
34 | COc1ccc(-c2cc(C(=O)Nc3ccc4[nH]c(-c5ccccc5)nc4c3)[nH]n2)cc1 | 12%
35 | COc1ccc2ncc(F)c(CCN3CCC(NCc4cc5c(cn4)OCCS5)CC3)c2c1 | 66.5%
36 | Cc1cccc(Nc2nc(N)c3ccccc3n2)c1 | 16.5%
37 | Cc1ccc(CON2C(N)=NC(N)=NC23CCCCC3)c2ccccc12 | 2.42%
38 | CS(=O)(=O)NCCCNCc1ccc(-c2ccc(-c3nc4cc(C(F)(F)F)ccc4[nH]3)cc2)cc1 | 2.39%
39 | O=C(Cn1c(CCc2cccc(F)c2F)nc(=O)c2ccccc21)N(Cc1ccc(-c2ccc(C(F)(F)F)cc2)cc1)C1CCN(C2=NCCS2)CC1 | 4.28%
40 | Cn1nc(-c2ccc(CN[C@@H]3CCc4ccc(O)cc43)cc2)c2cnc(NC3CCCC3)nc21 | -1.03%

These compounds were tested against Glucose transporter (Leishmania mexicana) (UniProt O61059) (assay: ST_JUDE_LEISH: Cytotoxicity at 2uM final concentration against transgenic Leishmania Mexicana promastigotes LmGT2 that are glucose transport deficient and complemented with the L. Mexicana glucose transporter 2. Activity is measured by DNA content using SYBR green in vitro).
Assay type: functional

Row | SMILES | inhibition
41 | COc1ccc2nccc([C@@H](O)CN3CCC(NC(=O)C(c4cc5ccccc5o4)N4CCN(c5ccccc5)CC4)CC3)c2c1 (stereo not given in full) | 2.54%
42 | CC(Cc1ccc(CNC(=O)c2ccc(CC(C)NCCc3cccc(Cl)c3)cc2)cc1)NCCc1cccc(Cl)c1 (stereo not given) | 2.1%
43 | COc1ccc2nccc([C@@H](O)CN3CCC(NCc4nc5c(cc4Cl)SCC(=O)N5)C(F)C3)c2c1 (stereo not given in full) | 1.15% and 6.72%
44 | Cc1ccc(C)c(Sc2ccc(NC(=O)CN3CCN(C(=O)c4ccco4)CC3)cc2)c1 | 0.17%
45 | CC(=O)Nc1ccc(C(=O)Nc2cccc(-c3cccc(-c4nc5cc(C(F)(F)F)ccc5[nH]4)c3)c2)cn1 | -1.64%
46 | Cc1cc2nc(-c3ccc(C(=O)NCCCc4ccccc4)cc3)[nH]c2cc1C | 10.1%
47 | COC(=O)c1cccc(CNCc2ccc(-c3ccc(-c4nc5cc(F)ccc5[nH]4)cc3)cc2)c1 | 4.98%
48 | Cc1cc(N2CCCN(C)CC2)nc(Nc2ccc(Cl)cc2)n1 | 2.54%
49 | CCCCCN1C(=O)C(c2ccccc2)(c2ccccc2)N=C1N | 4.92%
50 | CN1CCC(N2CCN(Cc3cccc(-c4cccc(-c5nc6ccccc6[nH]5)c4)c3)CC2)CC1 | -3.95%
51 | CNc1ccc(CNCc2cccc(-c3ccc(-c4nc5ccccc5[nH]4)s3)c2)cc1 | 0.87%
52 | Cc1ccc(/C=C/C(=O)NCCCCCN2CCC(c3c[nH]c4ccccc34)CC2)cc1 | 3.18%
53 | N#Cc1ccc2c(c1)CCN(CCC1CCC(NC(=O)Nc3cnc4ccccc4c3)CC1)C2 (stereo not given) | 2.03%
54 | c1ccc2c3c(ccc2c1)Sc1c(ccc2ccccc12)N3 | 5.33%
55 | CCS[C@@H]1O[C@H](COC(=O)c2ccccc2)[C@H](OC(=O)c2ccccc2)[C@H](OC(=O)c2ccccc2)[C@H]1OC(=O)c1ccccc1 | 2.02%
56 | CCCc1cc(C(=O)N[C@@H](Cc2ccccc2)[C@H](O)CNC(C)C)c(F)c(N2CCCC2=O)c1 | -0.74%
57 | CNCCNCc1ccc(-c2cccc(-c3nc4cc(C(F)(F)F)ccc4[nH]3)c2)cc1 | 1.45%
58 | Nc1nc(N)c2c(ccn2Cc2cc3c(cc2Cl)OCO3)n1 | 10.5%
59 | O=C(Nc1ccc(C(F)(F)F)cc1)c1ccc(S(=O)(=O)NC2CCN(CC3CCCCC3)C2)cc1 (stereo not given) | -3.85%
60 | O=C(NCc1cccc(CN2CCOCC2)c1)c1cc(Br)cc(N2CCN(c3ccncc3)CC2)c1 | 0.57%

Row | SMILES | inhibition
61 | COc1ccc(-c2cncc3ccc(C(=O)NCCCn4ccnc4)nc23)cc1 | 7.3%
62 | CC(C)[C@@H](NC(=O)NC1CCC(CCN2C3CCC2CC(OC(=O)C(CO)c2ccccc2)C3)CC1)C(O)(c1ccccc1)c1ccccc1 (stereo not given in full) | 4.86%
63 | Cc1ccc(O)c(C(=O)c2cc(C(=O)Nc3ccccc3C)c(=O)n(-c3ccccc3C)c2)c1 | 1.81%
64 | Cc1nnsc1C(=O)Nc1cccc(-c2cccc(-c3nc4cc(F)ccc4[nH]3)c2)c1 | -2.12%
65 | CC(C)CN1C(=O)c2ccc(C(=O)Nc3nccs3)cc2C1=O | 3.65%
66 | COc1ccc2ncc(F)c(C(O)CN3CCC(NCc4ccc5c(n4)NC(=O)CO5)CC3)c2c1 (stereo not given) | -3.55% and 1.93%
67 | O=[N+]([O-])c1ccc(C=NNc2nc3ccccc3[nH]2)cc1 | -0.44%
68 | O=C(/C=C/c1ccc(Cl)c(Cl)c1)NCCCCCCN1CCN(C(=O)Nc2ccc(Cl)c(Cl)c2)CC1 | 4.14%
69 | Cn1cncc1C(=O)Nc1cccc(-c2ccc(-c3nc4ccccc4[nH]3)s2)c1 | 4.94%
70 | CN1CCCC(CN2CCN(Cc3cccc(-c4ccc(-c5nc6cc(C(F)(F)F)ccc6[nH]5)cc4)c3)CC2)C1 (stereo not given) | 1.86%
71 | CN(C)C1CCN(CC#Cc2cc3ncnc(Nc4ccc(OCc5cccc(F)c5)c(Cl)c4)c3s2)CC1 | 2.9%
72 | COc1ccc(Br)cc1/C=C/C(=O)Nc1cccc(C2CCN(C)CC2)c1 | 4.16%
73 | Cc1ccc2c(c1)NCC21CCN(C[C@@H](O)C2CCN(c3cc(C#N)ccn3)CC2)CC1C (stereo not given in full) | -3.72%
74 | COc1ccc(-c2cc(C(=O)Nc3ccc4[nH]c(-c5ccccc5)nc4c3)[nH]n2)cc1 | 14.1%
75 | COc1ccc2ncc(F)c(CCN3CCC(NCc4cc5c(cn4)OCCS5)CC3)c2c1 | 80.3%
76 | Cc1cccc(Nc2nc(N)c3ccccc3n2)c1 | 5.71%
77 | Cc1ccc(CON2C(N)=NC(N)=NC23CCCCC3)c2ccccc12 | 4.18%
78 | CS(=O)(=O)NCCCNCc1ccc(-c2ccc(-c3nc4cc(C(F)(F)F)ccc4[nH]3)cc2)cc1 | 1.11%
79 | O=C(Cn1c(CCc2cccc(F)c2F)nc(=O)c2ccccc21)N(Cc1ccc(-c2ccc(C(F)(F)F)cc2)cc1)C1CCN(C2=NCCS2)CC1 | 4.67%
80 | Cn1nc(-c2ccc(CN[C@@H]3CCc4ccc(O)cc43)cc2)c2cnc(NC3CCCC3)nc21 | -0.55%
